Screens as filed in PubChem.
An excerpt weighted towards active compounds, which were near 3.6% of everything screened.
DUSP3 inh: DUSP3 (human) phosphatase inhibition; P51452; inhibition, % at 13.3 µM; actives 0.52% (n = 290,000); recombinant VHR phosphatase, pNPP absorbance; AID 1654; in the data active = inhibition above about 50%
Target sequence (P51452 whole entry, looked up): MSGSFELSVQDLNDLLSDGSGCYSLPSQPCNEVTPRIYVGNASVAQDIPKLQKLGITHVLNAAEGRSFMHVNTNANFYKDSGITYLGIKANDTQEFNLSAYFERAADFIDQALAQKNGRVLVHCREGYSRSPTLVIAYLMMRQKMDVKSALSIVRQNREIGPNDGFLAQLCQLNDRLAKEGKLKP
GDH-TPI counter: inhibits GDH-TPI coupling enzymes, artifact for Mtb FBA screen; GDH-TPI coupled enzyme counterscreen, NADH absorbance; inhibition, % at 4.8 µM; actives 1.2% (n = 360,000); AID 588335; in the data active = inhibition above about 30%;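 also: 0% = DMSO wells and 100% = wells lacking the enzyme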
Mtb FBA inh: Mtb fructose-bisphosphate aldolase inhibition. actives 2.3% (n = 360,000). inhibition, % at 1 µM. purified M. tuberculosis FBA, fluorescence read-out; in the data active = inhibition above about 27%;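 also: 0% = vehicle and 100% = reference inhibitor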
Target sequence (P9WQA3 whole entry, looked up): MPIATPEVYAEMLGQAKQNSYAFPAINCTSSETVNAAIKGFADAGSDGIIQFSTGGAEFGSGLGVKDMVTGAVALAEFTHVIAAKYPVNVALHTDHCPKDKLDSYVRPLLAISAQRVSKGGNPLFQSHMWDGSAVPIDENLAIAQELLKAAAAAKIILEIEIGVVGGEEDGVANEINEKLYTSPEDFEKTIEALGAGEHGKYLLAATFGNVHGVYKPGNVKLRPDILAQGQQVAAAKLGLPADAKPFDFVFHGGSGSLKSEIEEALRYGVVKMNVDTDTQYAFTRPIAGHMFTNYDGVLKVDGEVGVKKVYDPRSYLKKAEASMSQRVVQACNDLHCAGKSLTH
Mtb betalactam: beta-lactam sensitization of Mtb H37Rv | actives 0.27% (n = 330,000) | M. tuberculosis H37Rv growth with meropenem, percent inhibition | AID 434955 | inhibition, % at 25 µM; call rule not given here;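 also: growth measured after seven days incubation then overnight dye step; 0% = bacteria only wells and 100% = bacteria with antibiotic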
Mtb hypoxia inh: reduces hypoxia-regulated biosensor signal in M. tuberculosis; M. tuberculosis hypoxia-regulated fluorescent reporter, fluorescence; fluorescence inhibition, % (test concentration not listed); actives 0.1% (n = 300,000); AID 1159583; in the data active = fluorescence inhibition mostly above about 23%, no sharp cut-off; inactive = mostly below about 17%
* marks the source's active call; other numbers are inactive results; u = inconclusive; x = not tested or not shown; + = active, no number.

SMILES | DUSP3 inh | GDH-TPI counter | Mtb FBA inh | Mtb betalactam | Mtb hypoxia inh
COc1cc2cc(CN(C(=O)NC3CCCCC3)C3CCCC3)c(=O)[nH]c2cc1OC | 10 | 23 | 4 | -3 | 10
CC(=NNC(=O)CC1N=C(Cc2ccccc2)NNC1=O)c1cccnc1 (configuration not stated) | x | x | x | x | -7
CC(=NNc1nc(-c2ccccc2F)nc2ccccc12)c1ccccc1O | x | x | x | x | 2
Cc1cnc(C(=O)NC(C)CCc2ccccc2)cn1 (configuration not stated) | 2 | -2 | -3 | 4 | 38*
Cc1c(N(C)S(=O)(=O)c2cc(C(=O)N3CCCC3)ccc2Cl)c(=O)n(-c2ccccc2)n1C | 53* | -7 | 1 | u | 6
COc1ccc(C2C3=C(CCCC3=O)N(CC(=O)O)C3=C2C(=O)CCC3)cc1Br | x | 7 | 135* | x | x
COc1ccccc1NC(=O)COc1ccc(C=NNC(=O)c2cccnc2)cc1 | x | x | x | x | 16
Cn1c2ccc(Br)cc2c2nnc(SCC(=O)O)nc21 | -8 | 31* | -1 | 11 | 9
CCN(CC)c1ccc2nc3c4ccccc4c(=O)cc-3oc2c1 | 13 | x | x | 5 | -7
COC(=O)c1ccc(C(NC(=O)OCc2ccccc2)C(F)=CC(C)C(=O)NCc2ccc(-c3ccccc3)cc2)cc1 (configuration not stated) | x | x | x | x | 12
CCn1c(SCC(=O)Nc2ccc(Cl)cc2)nc2nc3c(cc2c1=O)CCCC3 | 60* | 6 | -1 | 5 | 4
CCCC(=O)Oc1ccc2c(C)cc(=O)oc2c1 | -4 | 5 | + | 79 | 4
CN1CCC(N(C)C(=O)c2ccc(Cl)c(S(=O)(=O)Nc3cc(Cl)ccc3Cl)c2)CC1 | x | -12 | 3 | -5 | 5
CCN(CC)c1ccc(C=C2C(=O)OC(C)(C(C)(C)C)OC2=O)cc1 (configuration not stated) | x | 36* | -1 | -4 | 11
O=C(NCc1cccs1)c1cnc2sccn2c1=O | -2 | 45* | 2 | 2 | 1
COC(=O)C(CC(C)C)NS(=O)(=O)c1ccccc1 (configuration not stated) | x | x | x | x | 22
O=C(O)Cn1c2ccccc2c2nc3ccccc3nc21 | x | 32* | -2 | x | x
COc1ccc(-c2cc(C(=O)N/N=C/c3sccc3C)c3ccccc3n2)c(OC)c1 | -8 | 34* | -1 | -7 | x
Cc1nn(-c2ccccn2)c2c1-c1nc(N3CCOCC3)ncc1CC2 | -1 | 17 | 114* | 98 | 11
Cc1ccc2c(c1)c1nc3ccccc3nc1n2CCN1CCOCC1 | -13 | 34* | -3 | 56 | x
Cc1cccn2c(=O)c3cc(C#N)c(=NC(=O)c4ccncc4)n(CCCOC(C)C)c3nc12 | 19 | 5 | 11 | 3 | 1
O=C(NCc1ccccn1)C1(C(F)(F)F)CC(=CCCO)CCCO1 (configuration not stated) | x | x | x | x | 6
Cc1cc(C)n(C(=O)C(C#N)=CN(C)C)n1 | x | x | x | x | 1
COc1cc2cnc(-c3ccsc3)cc2cc1OC | x | 6 | 5 | 14 | 4
CN(C)c1ccc(C=Nc2ccccc2)cc1 | 13 | 46* | 1 | -6 | -2
SMILES | DUSP3 inh | GDH-TPI counter | Mtb FBA inh | Mtb betalactam | Mtb hypoxia inh
Cc1ccc(NC(=O)Nc2ccno2)cc1 | 8 | 8 | 3 | 1 | 89*
COc1cccc(N2CC(O)Cn3c2nc2c3c(=O)[nH]c(=O)n2C)c1 (configuration not stated) | 60* | 1 | 4 | -1 | 10
CCCCC(=NNC(=O)c1ccc(Br)o1)c1ccccc1 | x | x | x | x | 7
CCOc1ccc(/C=N/NC(=O)c2cc3c(OC)cc(OC)c(OC)c3[nH]2)cc1 | x | 34* | 1 | 0 | x
COc1cc(C(=O)NN=Cc2ccc(OC(=O)c3cccc(C)c3)cc2)ccc1O | x | x | x | x | 10
COc1ccc2c(c1)[nH]c1c(C)nccc12 | x | 7 | 151* | 10 | -5
Cc1ccc(C)c(C(=O)OCC(=O)NC(=O)NCc2ccccc2)c1 | x | 3 | 0 | x | x
O=C(NN=Cc1cccnc1)c1ccc(Cl)cc1Cl | x | x | x | x | 10
CNC(=O)/C(C#N)=C/c1c(N2CC(C)OC(C)C2)nc2ccccn2c1=O (configuration not stated) | 2 | 12 | 124* | -6 | 15
CC(C)CC(NC(=O)c1nc[nH]c1C(=O)NCC(=O)OC(C)(C)C)C(=O)OCc1ccccc1 (configuration not stated) | x | x | x | x | 7
O=C(CCc1ccccc1)Nc1ncn[nH]1 | 53* | 9 | 1 | -3 | x
CN(C)c1ccc(C=NS(=O)(=O)c2ccccc2)cc1 | x | x | x | x | 10
Cc1sc2ncnc(N3CCN(c4ncccn4)CC3)c2c1C | 58* | 4 | 1 | 46 | 9
CCc1nn(CC(=O)NCCN2CCOCC2)c(=O)c2cc3c(OC)cccc3n12 | 9 | 14 | + | 0 | 11
COc1ccc2c(COC(=O)c3cccc(S(=O)(=O)NCC(C)C)c3)cc(=O)oc2c1 | -11 | 0 | 42* | -7 | 14
COc1cccc(C=c2sc3nc(-c4cccs4)nn3c2=O)c1OC | x | x | x | x | 3
COc1cccc(C=NNC(=O)C(=O)NCc2cccnc2)c1O | x | x | x | x | 6
CCOc1[nH]n(-c2ccccc2)c(=O)c1C=NCC(=O)OC | 9 | 1 | 0 | 3 | 13
CC(C)Sc1nc2c(c(=O)n(C)c(=O)n2C)n1Cc1ccc(Cl)cc1 | -1 | -12 | 0 | 14 | 38*
COc1cc(C=NNC(=O)c2ccc(NC(=O)C3CCCCC3)cc2)ccc1O | x | x | x | x | -8
Nc1ccc2nc(-c3ccc(N)c(Cl)c3)[nH]c2c1 | 8 | 32* | 119* | -11 | 18
CN(C)C(=O)N1CCN(c2nc(-c3ccccc3)cs2)CC1 | 53* | 12 | -4 | 5 | 15
O=C1C=C(c2ccc(F)cc2OCc2ccccc2)CC(c2ccc3c(c2)OCO3)C1 (configuration not stated) | x | x | x | x | 16
O=C(C=Cc1ccccc1Cl)c1cccnc1 | x | x | x | x | 17
CCOC(=O)/C(C#N)=C\N(C)C | 57* | 6 | 0 | -5 | -1
SMILES | DUSP3 inh | GDH-TPI counter | Mtb FBA inh | Mtb betalactam | Mtb hypoxia inh
Cc1csc(=NC(=S)Nc2ccccc2)n1C | x | x | x | x | 5
CNC(=O)CSc1nc(N)c2c3c(sc2n1)CCC3 | 25 | 11 | 3 | 7 | 9
CCOc1cc(C=NNC(=O)c2cccs2)cc([N+](=O)[O-])c1O | x | x | x | x | 22
Cc1ccccc1CN1CC2CC(c3cnc(N4CCOCC4)s3)N3CCC[C@@]23C1=O (some centres not stated) | x | x | x | x | 8
CC1OC(OC2C(=O)c3c(O)cc(O)cc3OC2c2ccc(O)c(O)c2)C(O)C(O)C1O (configuration not stated) | x | x | x | x | 7
COC(=O)C1=C(c2ccc(OCc3ccccc3)cc2)CC2CCC1N2C(=O)NCc1cccc(OC)c1 (configuration not stated) | x | x | x | x | -7
CC12CCCC(=O)C1CCC(=Cc1ccco1)C2=O (configuration not stated) | x | 32* | -3 | x | x
Cc1ccc(OCCCCn2cnc3ccccc32)c(C)c1 | 55* | 6 | 2 | 82 | 8
Cc1ccc(C2(C)NC(=O)N(CC(=O)N3c4ccccc4NC(=O)CC3C)C2=O)cc1 (configuration not stated) | x | 9 | 5 | 2 | 13*
Cc1cc(OCc2cc(C(=O)NC3CCC3)no2)cc(C)c1Cl | -2 | 3 | 46* | 13 | 0
